{"source": "PubChem BioAssay (NCI)", "note": "The panel holds about 83,000 compounds, 20% with a hit somewhere; the sample as a whole holds those more often.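 How to read the values: 0–100, growth inhibition (40 = 60% inhibited); 0, no net growth; -100 to 0, cell death (-40 = 40% of starting cells died; -100 = all dead).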 Active and inactive are the calls of the source."}
{"tested_on": "RPMI-8226 leukemia", "assay": "NCI-60 one-dose screen, 48 h (100 = growth as untreated, 0 = no growth, -100 = all killed)", "details": "10 µM unless noted", "procedure": "Growth inhibition of the RPMI-8226 human tumor cell line is measured as a screen for anti-cancer activity. Cells are grown in 96 well plates and exposed to the test compound for 48 hours. Compounds are tested at a single concentration, which is 10^-5 M for most compounds. The reported endpoint is percent growth (GI% or GIPRCNT), where numbers from 0 - 100% represent growth inhibition, and numbers from -100% - 0 represent cell death. For example, a value of 40 represents 60% growth inhibition. A value of 0 means no net growth occurred over the course of the experiment. A value of -40 indicates 40% of cells at the beginning of the experiment died by the end of the experiment. A value of -100 means all cells are dead at the end of the experiment.\nNCI-60 Human Tumor Cell Lines Screen was performed using the standard one-dose NCI protocol, which is described in more detail at https://dtp.cancer.gov/discovery_development/nci-60/default.htm.\nCompounds with GIPRCNT values below 10 were considered active. Activity score was based on GIPRCNT using the following formula: […]\nScore is 0 for GIPRCNT values of 100 or above, 50 for GIPRCNT values of 0, and 100 for GIPRCNT values of -100."}
{"molecule": "COc1cc(/C=C/C(=O)/C=C/c2cc(OC)c3c(c2OC)OCO3)c(OC)c2c1OCO2", "growth": "15.7% (inactive)"}
{"molecule": "CN(C)c1ccc2nc3ccc(=[N+](C)C)c([N+](=O)[O-])c-3sc2c1", "growth": "21.5% (inactive)"}
{"molecule": "N#Cc1c(-c2ccc(Cl)cc2)nc2c(c(-c3ccccc3)nn2-c2ccccc2)c1-c1ccc(O)cc1", "growth": "17.9% (inactive)"}
{"molecule": "Oc1ccc(Cl)cc1Cc1cc(Cl)cc(Cl)c1O", "growth": "0.811% (active)"}
{"molecule": "CCOC(=O)c1nc(Nc2ccc(C(C)=O)cc2)sc1C", "growth": "103% (inactive)"}
{"molecule": "COC(=O)c1ccc2[nH]c(O)c(C(=Nc3ccc(N(C)C(=O)CN4CCN(C)CC4)cc3)c3ccccc3)c2c1", "growth": "-6.02% (active)"}
{"molecule": "CC(=O)c1ccc(Nc2nc(C(C)=O)c(C)s2)cc1", "growth": "95.1% (inactive)"}
{"molecule": "COc1ccc(/C=N/Nc2cc(=O)[nH]c3ccc(Cl)cc23)cc1", "growth": "36.6% (inactive)"}
{"molecule": "c1cc(-c2nnc(SSc3ncnc4nc[nH]c34)o2)ccn1", "growth": "16.1% (inactive)"}
{"molecule": "C[C@]12CC[C@@H]3c4cc(OC(F)F)c(OS(N)(=O)=O)cc4CC[C@H]3[C@@H]1CC[C@@H]2O", "growth": "17.8% (inactive)"}
{"molecule": "Brc1ccc2[nH]cc(-c3nc(-c4c[nH]c5ccncc45)cs3)c2c1", "growth": "-23.4% (active)"}
{"molecule": "N#C/C(=C\\c1cccc2cnccc12)n1nnc2cccc(F)c21", "growth": "6.88% (active)"}
{"molecule": "COc1ccc(C(Cc2ccccc2)NCCN2CCOCC2)cc1", "note": "(stereo not given)", "growth": "109% (inactive)"}
{"molecule": "COc1cc(C(=O)/C=C/c2c(Cl)nc3sccn23)cc(OC)c1OC", "growth": "40.8% (inactive)"}
{"molecule": "CCOC(=O)CC1C(COC(=O)NC)OC(n2cnc3c(NC(=O)Nc4ccccc4)ncnc32)C1O[Si](C)(C)C(C)(C)C", "note": "(stereo not given)", "growth": "39.7% (inactive)"}
{"molecule": "c1ccc(Cc2nn3cc(-c4ccccc4)nc3s2)cc1", "growth": "98.3% (inactive)"}
{"molecule": "CC(=O)N1CCN(c2ccc(OCC3CO[C@](Cn4ccnc4)(c4ccc(Cl)cc4Cl)O3)cc2)CC1", "note": "(stereo not given in full)", "growth": "43.8% (inactive)"}
{"molecule": "CCCCCCN(CCCCCC)c1ccc(/C=C2/SC(=O)NC2=O)c(C)c1", "growth": "65.5% (inactive)"}
{"molecule": "CN1C(=O)N(C)C2Nn3c(s/c(=C\\c4ccccc4)c3=O)=NC21", "note": "(stereo not given)", "growth": "101% (inactive)"}
{"molecule": "Nc1ccccc1-c1cc2c(c3c1[nH]c1ccccc13)CCCCC2", "growth": "99.3% (inactive)"}
{"molecule": "C#Cc1cccc(NC(=O)Nc2ccccc2NC(=O)CCl)c1", "growth": "10.7% [8.25 µM] (inactive)"}
{"molecule": "Cc1ccc(C(C)C)cc1C(=O)C[n+]1ccccc1", "growth": "114% (inactive)"}
{"molecule": "CN(C)CC#Cc1ccc2ncc(C#N)c(Nc3ccc(F)c(Cl)c3)c2c1", "growth": "50.3% (inactive)"}
{"molecule": "CCOC(=O)/C(C#N)=C\\Nc1ccc2ncnc(Nc3ccc(Cl)cc3Cl)c2c1", "growth": "79.5% (inactive)"}
{"molecule": "N/C(=N\\c1nc2ccccc2s1)NC(=O)Nc1cccc2ccccc12", "growth": "13.8% (inactive)"}
{"molecule": "COc1ccc2c(c1OC)C(=O)O[C@H]2[C@H]1c2c(cc3c(c2OC)OCO3)CCN1C", "growth": "107% (inactive)"}
{"molecule": "O=C(CCCCCCSc1nc(-c2ccccc2)cc(-c2ccccc2)n1)NO", "growth": "7.64% (active)"}
{"molecule": "Cc1nc2ccccc2c(/C=C/c2ccccc2)c1C(=O)/C=C/c1ccc(C(F)(F)F)cc1", "growth": "-29.1% (active)"}
{"molecule": "CC(C)(C)NC(=O)C(OC(=O)c1cccc(Cl)c1)c1ccc(Cl)cc1", "note": "(stereo not given)", "growth": "102% (inactive)"}
{"molecule": "COc1nc2ccc(C)cc2cc1-c1nc2c(cnn2-c2ccc(Br)cc2)c(=O)[nH]1", "growth": "33.2% (inactive)"}
{"molecule": "Cn1cc(C(=O)c2nc(-c3cn(C)c4ccc(F)cc34)no2)c2cc(F)ccc21", "growth": "91.1% (inactive)"}
{"molecule": "COc1c(B(O)O)cc(C)cc1-c1nc2ccc3[nH]ncc3c2c2c1CCCC2", "growth": "35.6% (inactive)"}
{"molecule": "CC(=O)OC[C@H]1OC(Sc2sc(C(=O)c3ccc(Cl)cc3)c(N)c2-c2nc3ccccc3s2)[C@H](OC(C)=O)[C@@H](OC(C)=O)[C@@H]1OC(C)=O", "note": "(stereo not given in full)", "growth": "73% (inactive)"}
{"molecule": "COc1cc(/C=N/NC(=O)c2ccc(C)nc2)cc(OC)c1OC", "growth": "121% (inactive)"}
{"molecule": "O=C(S)CNC(=O)c1ccccc1", "growth": "94.5% (inactive)"}
{"molecule": "Cc1cc(Cl)ccc1NS(=O)(=O)c1ccc(-c2cnc(C3CC3)o2)cc1", "growth": "19.3% (inactive)"}
{"molecule": "COc1cc(C(=O)c2cc(C)c3[nH]c4ccc(C)cc4c3c2C)cc(OC)c1OC", "growth": "12.9% (inactive)"}
{"molecule": "COc1ccc(-c2nc3sc(-c4ccc(Cl)cc4)cn3n2)cc1", "growth": "44.9% (inactive)"}
{"molecule": "O=C1NC(=O)C(c2ccccc2)(c2ccccc2)N1Cc1cn(-c2c3ccccc3nc3ccccc23)nn1", "growth": "72.4% (inactive)"}
{"molecule": "Cc1nc(NC(=O)COc2ccc(/C=C3\\Cc4ccc(Cl)cc4C3=O)cc2)sc1C", "growth": "103% (inactive)"}
